The campaign covered roughly 65,000 compounds. About 2,100 (3.2%) showed an effect of 50% or more. The median lay at about -52%. The list comes from a sample in which strong results are over-represented; it also holds similar structures and randomly drawn compounds.

The test system of this assay is Plasmodium falciparum. The assay can be described thus: Screen against P. falciparum Asexual Blood Stage (ABS), at 5uM. It is filed as functional, Dd2. The note with it: tested at 5 uM.
For the compound `O=C(Cc1ccncc1)N1C[C@H]2CC[C@@H](C1)N(Cc1ccccc1)C2=O`, the INHIBITION was -99.2%.

For the compound `Cc1ccc(CN2CCN(c3cncc(N(C)C)n3)CC2=O)cc1C`, the INHIBITION was -30%.

Consider `CN(C)CCn1ccnc1C1CCN(c2cc(N)nc(N)n2)CC1`, for which the INHIBITION is -90.3%.

As for `CC(C)c1ccc(C(CN)N2CCc3sccc3C2)cc1` (centres undefined), the INHIBITION is on record as 69.8%.

In the case of `CC1=N[C@@]2(CC[C@@H]3CN(Cc4cccc(Cl)c4)C[C@@H]32)C(=O)N1CC1CC1`, the INHIBITION is 67.2%.

As to `COc1cccc(CN(C)C(=O)c2ccc(NC(C)=O)s2)c1OC`, the INHIBITION is reported as -83.5%.

With `Cc1c[nH]nc1C1CCCN1Cc1ccncc1` (centres undefined), the INHIBITION was -8.01%.

With `CC(C)NC(=O)C1CN(Cc2ccc(F)cc2)CC12CCOCC2` (centres undefined), the INHIBITION was -23.5%.

As to `O=C(NCCN1CCC(c2cccs2)CC1)c1ccccc1C(F)(F)F`, the INHIBITION is 34.2%.

Take `Cc1cccn2cc(CN3CCCC(c4ccn[nH]4)C3)nc12` (centres undefined): the INHIBITION is -34%.

With `Cc1ccc2nc(C3CCCN3Cc3nnc(C)s3)[nH]c2c1` (centres undefined), the INHIBITION is recorded as -102%.

Turning to `N#CCCCOc1cccnc1NC(=O)Cc1ccccc1F`, the INHIBITION is -150%.

Take `Cc1nc(N2CCC3(CCOC3)C2)c2cc[nH]c2n1` (centres undefined): the INHIBITION was found to be -21.2%.

With `COCCN1CCC2(CC1)CC(NCc1cncn1C)c1ccccc12` (centres undefined), the INHIBITION was -18.1%.

`CN1CCCN(c2ccc(F)cc2CNC(=O)c2cccnc2)CC1`: the INHIBITION is recorded as -51.5%.

As to `CCCC(NC(=O)c1ccc(OC)cc1C)c1nnn[nH]1` (centres undefined), the INHIBITION was -54.4%.

Take `CCCn1ncc(CN(Cc2ccsc2)Cc2ccco2)c1C`: the INHIBITION came to -122%.

Take `CN(C)C(=O)c1cnc2n1CCN(Cc1ccc3c(c1)OCO3)C2`: the INHIBITION was 24.3%.

Turning to `CCOCC(=O)N1Cc2nnn(C)c2C(COCc2ccccn2)C1` (centres undefined), the INHIBITION is listed as -123%.

As to `CSc1ccc(CNC(c2ccccc2F)c2nccn2C)cc1` (centres undefined), the INHIBITION was -98%.

As for `CCCn1ccnc1CN1CCc2[nH]cnc2C1Cc1ccccc1` (centres undefined), the INHIBITION is on record as 66.5%.

Regarding `COCCNc1nnc(S(=O)(=O)CCC(C)(C)C#N)s1`, the INHIBITION was -77.6%.

`Cc1ccc(S(=O)(=O)NCC2(O)CCOc3ccccc32)s1` (centres undefined): the INHIBITION is listed as -36.2%.

In the case of `COCC(=O)Nc1ccnc(OCCN(C)C)c1`, the INHIBITION is given as -59.7%.

`Cc1cnn(CC2CCN(CC(O)Cn3cccn3)CC2)c1` (centres undefined): the INHIBITION stood at -78.8%.

For `COc1ccc(Cn2nnnc2SCC2CCCN(C)C2)cc1` (centres undefined), the INHIBITION worked out at 59.9%.

In the case of `COc1c(CNC2CCc3ccccc32)c(C(C)C)nn1C` (centres undefined), the INHIBITION came out at 62.5%.

On to `COc1cccc(C=CCCN2CCCN(C(C)=O)CC2)c1`, for which the INHIBITION is listed as -13%.

Consider `COc1ccc(NC(=O)c2cccc(CN3CCCC3C)c2)cc1OC` (centres undefined), for which the INHIBITION was 51.1%.

For `O=C(c1cccnc1)N1CCN2C[C@H](OCc3ccccc3)C[C@H]2C1`, the INHIBITION was found to be -19.2%.

Consider `CN(Cc1ccccc1)c1ncccc1CNC1CCCC1`, for which the INHIBITION was 65.6%.

Turning to `CC(C)c1cc(C(=O)N2CCCC(Cn3cc(CO)nn3)C2)on1` (centres undefined), the INHIBITION is reported as -137%.

Regarding `CCOC(=O)N1CCN(c2nc(NC3CC3)c3ccccc3n2)CC1`, the INHIBITION is reported as 4.86%.

For the compound `O=C(NCC1CCN(Cc2cc3ccccc3[nH]2)C1)C1CCCCC1` (centres undefined), the INHIBITION is 8.98%.

As to `Cc1ccc(CN2CCCC3(CCCN3S(C)(=O)=O)C2)s1` (centres undefined), the INHIBITION is on record as -71.7%.

Regarding `Cc1cc(C(=O)NCc2ccnc(N3CCOCC3)c2)c(C)s1`, the INHIBITION is 50.6%.

Turning to `N#Cc1cccc(OCCN2CCCC2C(=O)N2CCSCC2)c1` (centres undefined), the INHIBITION was 51.9%.

As to `COc1cc(C(=O)N2CCCC(n3ccnc3)C2)cc2c1OCCO2` (centres undefined), the INHIBITION is given as -16.1%.

As to `c1ccc(-c2cc(CNCCN3CCCC3)c3nnnn3c2)cc1`, the INHIBITION was -1.88%.

On to `COCCN(CC1CC1)c1nc(CCN)nc2ccccc12`, for which the INHIBITION is given as 12.1%.

For `CO[C@@H]1CN(c2ccccc2)S(=O)(=O)[C@@]12CCN(Cc1ccccc1)C2`, the INHIBITION is given as -32.5%.

Consider `Cc1sc2nc(CCN)nc(N3CCS(=O)(=O)CC3)c2c1C`, for which the INHIBITION is on record as -119%.

With `NC(=O)C1CCN(c2nc3nccc(-c4ccccc4)c3c(=O)[nH]2)CC1`, the INHIBITION is -99.6%.

On to `Cc1ccc2[nH]c(CN3CC[C@@H](N4CCN(C)CC4)[C@H](O)C3)c(C)c2c1`, for which the INHIBITION was -41.6%.

As for `COc1cc(Oc2ccc(C(F)(F)F)cn2)ccc1CN1CCCC1`, the INHIBITION is 30.2%.

`COCCN1C[C@@H]2[C@@H](OC)CCN(Cc3ccc(C)o3)[C@@H]2C1`: the INHIBITION is 3.04%.

`Cc1cnc(CN(Cc2ccc(C#N)cc2F)C2CCN(C)C2)o1` (centres undefined): the INHIBITION is 12.5%.

In the case of `Cc1nnc(NCc2ccccc2F)c(C#N)c1C`, the INHIBITION is given as 64.4%.

As for `Cc1cc(=O)n2nc(Oc3cccc(C(N)=O)c3)sc2n1`, the INHIBITION is reported as -166%.

Take `CCOc1ccc(CN(CCC#N)CCN2CCOCC2)cc1OC`: the INHIBITION is -99%.

On to `Cc1ccc(N2CC[C@@H]3[C@@H]2CCN3C(=O)Cc2ccsc2)nn1`, for which the INHIBITION is on record as -93.9%.

As to `O=C(c1cnco1)N1CCC(Cc2cnc3ccccc3c2)CC1`, the INHIBITION was -56.6%.

Turning to `Cc1ccc(N2CCCC(NCc3nnc(-c4ccco4)o3)C2)nn1` (centres undefined), the INHIBITION stood at 50.3%.

On to `CCN(CC)c1ccc2ccc(C(=O)NC3CC3)cn12`, for which the INHIBITION is -34.9%.

As to `Cc1ccccc1SCC(=O)NS(=O)(=O)c1ccc2c(c1)OCCO2`, the INHIBITION is reported as -14.4%.

On to `COCCCNC(=O)CN(C)C(C)c1nc(C(C)C)no1` (centres undefined), for which the INHIBITION is recorded as -119%.

As for `Cc1ccc(CN2CCC3(CCCN(C(=O)N(C)C)C3)C2)cc1` (centres undefined), the INHIBITION was -59.2%.

Consider `CSc1nccc(N2CCC(NCc3nc(C)cc(C)n3)CC2)n1`, for which the INHIBITION is recorded as -119%.

Turning to `CC(NCc1cccc(Cl)c1)c1ccc(OCC(=O)NC2CC2)cc1` (centres undefined), the INHIBITION was determined as 51.7%.

Take `Cc1nc(Nc2cnccn2)cc(C2CN(C(C)C)C2)n1`: the INHIBITION is given as -131%.

With `Cc1nc(CN2CCCC23CCN(c2nc4ccccc4s2)CC3)co1`, the INHIBITION is given as 9.68%.

As to `O=C(NCCn1ccnc1)N1CCCC1c1ccc2c(c1)OCCO2` (centres undefined), the INHIBITION was found to be 51.2%.

For `Cc1cc2[nH]c(CN3CCCCC3c3cccc(F)c3)cc(=O)n2n1` (centres undefined), the INHIBITION was -64.9%.

For the compound `CC(C)(NCc1ccc(C#N)cc1)c1ccc2c(c1)OCO2`, the INHIBITION is -0.993%.

Regarding `CCN(CCS(=O)(=O)c1ccc(Cl)cc1)Cc1ccc(OC)c(OC)c1`, the INHIBITION is -18.6%.

For the compound `Cc1cc(N[C@H]2CN(CC(C)(C)N3CCOCC3)C[C@@H]2C2CC2)ncn1`, the INHIBITION came out at 48.9%.

For `CC(CCc1ccc(F)c(F)c1)NS(=O)(=O)Cc1ccon1` (centres undefined), the INHIBITION is -44.6%.

Consider `Cc1ccsc1CN1CCc2c(nc(N3CCCCC3C)[nH]c2=O)C1` (centres undefined), for which the INHIBITION is reported as -14.7%.

Consider `Cc1oc(-c2ccccc2)nc1CN1CCC(c2ccnn2C)CC1`, for which the INHIBITION was -18.9%.

Source of the values: ChEMBL document CHEMBL4513216, “Probing the Open Global Health Chemical Diversity Library for Multistage-Active Starting Points for Next-Generation Antimalarials” (ACS Infect Dis, 2020).
